Bioassay records from PubChem BioAssay.
Only some compounds are listed: those with a hit (about 4.8% of all), similar ones and a draw of the others.
ssDAF12 agonist: S. stercoralis DAF-12 nuclear receptor activators, primary screen, cell-based, luminescence, HEK293, GRIP1 co-expression, lit1-tk-luc | Nuclear hormone receptor DAF-12 (Strongyloides stercoralis) | HEK293 ssDAF-12/GRIP1 lit1-tk-luc reporter; % of 3 µM dafachronic acid response | activation, % at 6.8 µM | actives 1% (n = 370,000) | AID 652126, 2013;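 active = activation above the mean over all tested compounds plus 3 SD, cut at about 0.9% in these data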;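 also: 0% = DMSO-only wells and 100% = 3 µM delta7-dafachronic acid wells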
DAX1 inh-1: DAX1 (NR0B1) inhibitors on StAR promoter, primary screen, cell-based, luminescence, SF-1 (NR5A1), full-length DAX-1. HEK293T StAR-luciferase reporter, SF-1/DAX-1 repression relief. inhibition, % at 6.8 µM. actives 1.1% (n = 370,000);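 active = inhibition above the mean over all tested compounds plus 3 SD, cut at about 3.6% in these data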;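 also: 0% = DAX-1 cells with DMSO and 100% = cells lacking DAX-1 with DMSO; higher inhibition means more luminescence from relief of DAX-1 repression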
DAX1 inh-2: DAX1 (NR0B1) inhibitors, primary screen, cell-based, HEK293, Gal4-DAX1, luciferase luminescence; HEK293 Gal4-DAX1 luciferase reporter; inhibition, % at 6.75 µM; actives 0.99% (n = 340,000); AID 504766, 2011;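 active = inhibition above the mean over all tested compounds plus 3 SD, cut at about 4.2% in these data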;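 also: 0% = DAX1-transfected cells with DMSO and 100% = empty-vector control cells with DMSO; inhibition shows as a rise in luminescence from relieved DAX1 repression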
hgDAF-12 ag: H. glycines DAF-12 receptor agonists, primary screen, cell-based, luminescence, HEK293, GAL4 fusion, UAS-luciferase | activation, % at 6.8 µM | Nuclear hormone receptor DAF-12 (Heterodera glycines), GAL4 fusion | actives 1.8% (n = 370,000) | HEK293 GAL4-hgDAF12 UAS-luciferase reporter, agonist luminescence; normalized to butyrate control | AID 687014, 2013;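 active = activation above a cutoff set at the mean of all screened compounds plus 3 SD, cut at about 10% in these data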;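 also: 0% = DMSO wells and 100% = sodium butyrate wells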
hcDAF12 agonist: H. contortus DAF-12 nuclear receptor activators, primary screen, cell-based, luminescence, HEK293, lit1-tk-luc reporter; HEK293 hcDAF-12 lit1-tk-luc reporter; 0% DMSO, 100% Δ7-dafachronic acid; activation, % at 6.8 µM; actives 1.4% (n = 370,000); AID 652067, 2013;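 active = activation above the mean of all tested compounds plus 3 SD, cut at about 5.5% in these data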;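 also: 100% = response to 3 µM Δ7-dafachronic acid high control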
Rev-erbA mod: modulators of Rev-erb alpha DNA binding, primary screen, biochemical, FITC-DNA, fluorescence polarization, uHTS | Nuclear receptor subfamily 1 group D member 1 (Homo sapiens), P20393 | Rev-erbα–FITC-DNA binding, 90 min | activity, % at 10 µM | actives 0.79% (n = 370,000);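 active = activity above about 14%, limit read from the data; passing the limit was not always enough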;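 also: 0% = DMSO wells with 35 nM protein and 100% = DMSO wells with 750 nM protein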
Target sequence (P20393 whole entry, looked up): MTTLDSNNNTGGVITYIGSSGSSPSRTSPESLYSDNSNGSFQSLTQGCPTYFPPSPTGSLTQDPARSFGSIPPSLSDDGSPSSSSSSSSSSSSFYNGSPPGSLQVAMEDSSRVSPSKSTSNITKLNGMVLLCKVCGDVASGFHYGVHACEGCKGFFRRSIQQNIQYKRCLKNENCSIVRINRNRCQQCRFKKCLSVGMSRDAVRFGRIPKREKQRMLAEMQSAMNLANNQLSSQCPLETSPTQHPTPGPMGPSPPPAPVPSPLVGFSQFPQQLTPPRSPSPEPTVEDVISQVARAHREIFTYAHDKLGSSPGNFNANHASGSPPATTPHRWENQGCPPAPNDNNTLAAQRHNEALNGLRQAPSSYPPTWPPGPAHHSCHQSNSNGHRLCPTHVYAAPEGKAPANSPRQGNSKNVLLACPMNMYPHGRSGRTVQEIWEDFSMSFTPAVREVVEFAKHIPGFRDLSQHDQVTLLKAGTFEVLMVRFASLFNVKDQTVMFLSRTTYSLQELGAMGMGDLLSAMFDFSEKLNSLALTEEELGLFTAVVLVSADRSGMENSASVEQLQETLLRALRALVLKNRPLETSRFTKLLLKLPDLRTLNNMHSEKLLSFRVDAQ
Starred values were filed as active, the others as inactive; / = not tested or not shown.

SMILES	ssDAF12 agonist	DAX1 inh-1	DAX1 inh-2	hgDAF-12 ag	hcDAF12 agonist	Rev-erbA mod
COc1cc(Nc2c3ccccc3nc3ccccc23)cc(OC)c1OC	0	0	1	4	5.7*	3
COc1ccc(C(=O)N/N=C(/C)c2cccc(NC(=O)c3ccccc3F)c2)cc1	-1	1	1	6	3	4
Cc1ccc(-c2nc3ccsc3c(=O)o2)cc1	1	2	0	7	5.9*	5
CN(C)CCn1c2c(c(SCC(=O)N3CCc4ccccc43)nc1=O)CCCC2	1	-1	-1	-1	1	1
CCc1ccc(Nc2nnc(SCC(=O)NC(=O)c3cccn3C)s2)cc1	-1	0	1	0	2	0
CC(c1ccc(F)cc1)n1cc(C(=O)NCCN(C)C)nn1 (stereo unspecified)	-1	0	5.5*	0	-1	-6
COc1ccc2c(c1)oc(=O)c1ccccc12	-1	1	2	3	1	2
Nc1ccc2oc(-c3ccccn3)nc2c1	-1	1	2	5	2	-2
CCc1sc(C(=O)Nc2ccc(N3CCOCC3)cc2)cc1C	-1	0	-1	9	-2	5
COc1ccc(/C=N/n2c(C)nc3ccccc3c2=O)cc1	0	0	0	2	-1	1
CCCOc1ccc(-c2nnc(-c3cccs3)o2)cc1	0	2	2	10*	4	8
O=C(NCCc1ccccc1)c1[nH]c(C(F)(F)F)nc1-c1ccccc1	1.2*	-1	/	0	-2	-1
O=C(Cn1nnc(-c2ccccc2Cl)n1)N1CCCCC1	0	1	4.6*	7	0	6
COCc1cc(N2CCN(C(=O)OC(C)(C)C)C[C@H]2C)ccc1N1CCN(Cc2ccccc2)[C@H](C)C1	-1	-1	/	0	-2	8
COC(=O)Cc1ccc(NC(=O)c2ccc(Br)o2)cc1	-1	0	0	12*	3	4
Cc1ccc2oc(C(=O)N(CCO)Cc3ccccc3)c(C)c2c1	-1	0	0	1	-2	-1
O=C(OC12CCCN(C1)/C(=C/c1ccc(Cl)cc1)C2)C1CCCC1 (stereo unspecified)	-1	0	/	-2	0	5
O=C(CSCc1ccccc1)Nc1ccc2c(c1)OCO2	0	3.8*	2	8	3	-3
Clc1ccc(-c2nnc3n2N=C(c2ccc(-c4ccccc4)cc2)CS3)c(Cl)c1	-2	-3	/	5	-2	3
CCCCN1CCC(COC(=O)c2cc(Cl)c(N)c3c2OCCO3)CC1	-1	4.5*	2	4	-2	-9
COC(=O)Nc1ccc([N+](=O)[O-])cc1OC	-1	0	1	0	-1	4
O=C(NCCSSCCNC(=O)c1ccccc1)c1ccccc1	-2	-1	-1	4	-2	-4
COC(=O)[C@]12C[C@H](CC(=O)N3CCCC3)C(=O)N(Cc3ccc(Cl)cc3Cl)C1=C[C@H](COCc1ccccc1)O[C@@H]2C	-2	-1	/	-4	-4	3
O=C(COC(=O)C1CC1)Nc1ccc(N=Nc2ccccc2)cc1	1	3	2	13*	4	-5
O=C(O)c1ccccc1SCC(=O)N1CCc2ccccc21	7.6*	1	-1	3	2	0
SMILES	ssDAF12 agonist	DAX1 inh-1	DAX1 inh-2	hgDAF-12 ag	hcDAF12 agonist	Rev-erbA mod
O=C(Nc1nc2ccc(F)cc2s1)C1CCCO1 (stereo unspecified)	0	4.0*	1	11*	5	2
COc1ccccc1C(=O)NC1CCCCN(Cc2cccc(C(F)(F)F)c2)C1=O (stereo unspecified)	-2	-1	/	19*	-3	-3
O=C(Nc1ccc(N2CCCC2)c(Cl)c1)c1ccco1	0	4	-1	12*	3	2
CCOc1ccc(CCN2C(=O)C(=O)N([C@@H](CC(C)C)CN3CCC[C@@H]3CN3C(=O)C(=O)NC[C@@H]3Cc3ccccc3)C[C@@H]2Cc2ccc(O)cc2)cc1	-1	-1	0	0	0	-1
Cc1cc(NS(=O)(=O)c2ccc(NC(=O)c3oc4ccccc4c3C)cc2)no1	0.9*	1	3	1	4	-4
NC(=O)C1CSSCCC(=O)NC(CCCCN=C(N)N)C(=O)NCC(=O)NC(CC(=O)O)C(=O)NC(Cc2c[nH]c3ccccc23)C(=O)N2CCCC2C(=O)N1 (stereo unspecified)	/	/	/	/	/	-1
O=S1(=O)c2ccc(N3CCC[C@H]3CO)cc2OCCCN1C1CC1	-1	0	/	-1	-2	7
O=C(c1cc(-c2ccc(F)cc2)on1)N1CCCC1	-1	3	1	13*	4	8
Clc1c(-c2ccccc2)nnn1-c1ccccc1	0	3	3	10	3	-7
COC(=O)C1CN(C2CCCC2)CCS(=O)(=O)N1Cc1ccc(Cl)cc1 (stereo unspecified)	-2	-1	/	-4	0	-2
CC(=O)Nc1ccc(NS(=O)(=O)c2ccc3ccccc3c2)cc1	-2	0	1	1	-2	3
C/C(=C\C(=O)C(F)(F)F)Nc1ccc(C(F)(F)F)cc1	-1	1	1	3	-1	-5
CCS(=O)(=O)c1ccc2oc(Nc3ccccc3Br)nc2c1	0	2	3	8	1	0
COCCCNC(=O)COc1ccc(Br)cc1Cl	-1	1	1	11*	-1	-2
O=C(Nc1nc2ccc(F)cc2s1)Oc1ccccc1	0	0	0	2	6.5*	-2
CCC(C)NC(=O)c1cc2cc3ccc(OC)cc3nc2s1 (stereo unspecified)	1.4*	3.8*	1	10	4	-6
c1ccc2[nH]c(-c3ccncc3)nc2c1	0	0	1	3	0	1
